From PubChem BioAssay AID1347172 (National Center for Advancing Translational Sciences (NCATS), 2019)
Records with an inconclusive call do not appear. Active and inactive are the calls of the source. The call rests on the fitted dose curve; in most records, active means well fitted inhibition curve with a large enough effect; inconclusive means small, poorly fitted or top-dose-only effect; inactive means flat fitted curve, though single readings scatter.

experiment: Secondary qRT-PCR qHTS assay for selected Zika virus inhibitors; details: Vero cells ZIKV infection, NS5 RNA qRT-PCR, 24 h; series mostly up to 32.6 µM; activity change, negative = inhibition: at the top concentration
Description: Assay Submitters (PI): Avindra Nath, Ph.D., National Institute of Neurological Disorders and Stroke (NINDS), Bethesda, MD Radhakrishnan Padmanabhan, Ph.D., Georgetown University (GU), Washington D.C. Zika Virus causes congenital defects, including microcephaly and is associated with Guillain-Barre syndrome, eningoencephalitis and myelitis in infected adult. […] Using a target-based approach, we hope to establish a screening paradigm to uncover novel, cell-active NS2B-NS3 protease (Zika Virus) specific inhibitors from NCATS' collection of small molecules using qHTS. […] Four assay panel was created to identify potential Zika Virus inhibitors. Namely, (1) GU unlinked NS2B-NS3 AMC tagged protease qHTS, (2) GU unlinked NS2B-NS3 Rhodamine tagged protease qHTS, (3) NINDS linked NS2B-NS3 AMC tagged protease qHTS, (4) NINDS linked NS2B-NS3 Rhodamine tagged protease qHTS. Inhibitors of the Zika virus primary screens are confirmed using qRT-PCR secondary assays, qRT-PCR mCherry orthogonal assay, and qRT-PCR viability counterscreen. Early Translation Branch (ETB) National Center for Advancing Translational Sciences (NCATS), Rockville, MD National Institute of Health (NIH), Bethesda, Maryland
384-well ZIKV qRT-PCR Assay: Vero cells were treated with the indicated compounds at different concentrations, infected with ZIKV (MOI=1) and incubated at 37 degrees C for 3 hours to permit virus invasion. After 3 hr, supernatant was removed, and cells were washed once to remove extracellular virus. After a further 21 hr incubation, infected cells were washed three times with cold PBS (4 degrees C). Plates were then process using the TaqmanGene Expression Cells-to-Ct Kit (ThermoFisher Scientific) following the manufactures protocol. Primers directed to the NS5 sequence (F-[…]; R-GCTCGGCCAATCAGTTCA) along with Taqman probe (FAM-[…]-BHQ; Biosearch Technologies) were used to quantify drug inhibition of viral load. Reactions were run at initial 95 degrees C for 10 min, then 40 cycles of 95 degrees C for 20 sec and 60 degrees C for 40 sec using a LightCycler 480 (Roche). Relative viral copy numbers were generated by normalizing to cells treated with vehicle.

Structure (SMILES) | Potency | activity change, negative = inhibition
CC(C)=CCc1c2c(c3occ(-c4ccc(O)c(O)c4)c(=O)c3c1O)C=CC(C)(C)O2 | 4.47 µM (active) | 
CC1(C)CC[C@]2(C(=O)O)CC[C@]3(C)C(=CCC4[C@@]5(C)C[C@@H](O)[C@H](O)C(C)(C)C5CC[C@]43C)C2C1 (stereo not given in full) |  | -5.81% [at 16.3 µM] (inactive)
N#CC1(c2cccc(C(=O)Nc3cc(Oc4ccc5nc(NC(=O)C6CC6)sc5n4)ccc3F)c2Cl)CC1 |  | 3.94% (inactive)
CC(C)(C)Sc1c(CC(C)(C)C(=O)O)n(Cc2ccc(Cl)cc2)c2ccc(OCc3ccc4ccccc4n3)cc12 | 25.1 µM (active) | 
CC(C)c1onc(-c2c(Cl)cccc2Cl)c1COc1ccc(/C=C/c2cccc(C(=O)O)c2)c(Cl)c1 | 11.2 µM (active) | 
CN(CC(=O)N(Cc1ccc(C2CCCCC2)cc1)c1ccc(C(=O)O)cc1)S(=O)(=O)c1c(F)c(F)c(F)c(F)c1F | 12.6 µM (active) | 
Cc1cc(C(C#N)c2ccc(Cl)cc2)c(Cl)cc1NC(=O)c1cc(I)cc(I)c1O (stereo not given) | 22.4 µM (active) | 
CC(C)c1cccc2c(-c3ccccc3)cc(-c3ccc(-c4ccc(C(=O)O)cc4)[nH]3)nc12 | 10 µM (active) | 
COc1cc(C)c(C(=O)OC2C(C)OC(OC3CCC(C)C4C3C=C(C)C3/C(C)=C\CC/C(C)=C/C5(C)C=C(C(=O)O)C(C)CC56OC(=O)/C(=C(\O)C34C)C6=O)C(O)C2O)c(OC)c1 (stereo not given) |  | -1.08% [at 8.13 µM] (inactive)
Oc1c(Cl)cc(Cl)c(Cl)c1Cc1c(O)c(Cl)cc(Cl)c1Cl | 35.5 µM (active) | 
O=C(O)CC1CCC(c2ccc(-c3ccc(Nc4ccc(C(F)(F)F)nc4)cn3)cc2)CC1 (stereo not given) |  | 1.2% (inactive)
O=C(O)c1ccc(O)c2ncc(N3CCCN(CCc4cccc5ccccc45)CC3)cc12 |  | -14.9% (inactive)
Nc1ccn([C@@H]2O[C@H](CO)[C@@H](O)C2(F)F)c(=O)n1 |  | -11.6% (inactive)
C/C(=C\c1ccc(C(=O)O)cc1)c1ccc2c(c1)C(C)(C)CCC2(C)C | 12.6 µM (active) | 
CC(=O)N1c2ccc(-c3ccc(C(=O)O)cc3)cc2C(Nc2ccc(Cl)cc2)CC1C (stereo not given) |  | -8.25% (inactive)
CC(=O)O[C@@H]1C[C@]2(C)[C@@]3(CCC4[C@@]5(C)CC[C@H](O[C@@H]6O[C@H](C(=O)O)[C@@H](O)[C@H](O[C@@H]7O[C@H](CO)[C@H](O)[C@H](O)[C@H]7O[C@@H]7O[C@@H](C)[C@H](O)[C@@H](O)[C@H]7O[C@@H]7OC[C@](O)(CO)[C@H]7O)[C@H]6O[C@@H]6O[C@H](CO)[C@H](O)[C@H](O)[C@H]6O)C(C)(C)C5CC[C@]42C)O[C@@H](O)[C@]12C3CC(C)(C)[C@@H](OC(=O)/C=C/c1ccc(O)c(O)c1)[C@@H]2OC(=O)/C=C/c1ccccc1 (stereo not given in full) |  | -6.06% [at 6.77 µM] (inactive)
CCOC(=O)c1ccc(NC(=O)CSc2nc(-c3ccc(F)cc3)cc(C(F)(F)F)c2C#N)cc1 |  | -18.9% (inactive)
CCOc1ccc(-c2cc(NC(=O)c3c(F)cccc3F)c(C(=O)O)s2)cc1 |  | -11.2% (inactive)
CCOc1nc2cccc(C(=O)OC(C)OC(=O)OC3CCCCC3)c2n1Cc1ccc(-c2ccccc2-c2nn[nH]n2)cc1 (stereo not given) | 12.6 µM (active) | 
Cc1nc(C2CCCCC2)c(-c2ccc(S(N)(=O)=O)c(F)c2)o1 |  | -1.51% (inactive)

Structure (SMILES) | Potency | activity change, negative = inhibition
O=C1NC(=O)/C(=C/c2ccc3c(c2)OC(F)(F)O3)S1 |  | 2.32% (inactive)
O=C(O)c1ccc(CCCc2ccc(OCCc3ccc(F)cc3)cc2)o1 |  | -0.859% (inactive)
CN(C)[C@@H]1C(=O)C(C(N)=O)=C(O)[C@@]2(O)C(=O)C3=C(O)c4c(O)ccc(Cl)c4[C@@H](O)[C@H]3C[C@@H]12 |  | -4.42% (inactive)
O=C(O)c1c(Sc2ccccc2)c2cc(Cl)ccc2n1Cc1ccc(Cl)cc1 |  | -24.4% (inactive)
CCc1oc2ccccc2c1C(=O)c1cc(Br)c(O)c(Br)c1 |  | -19.8% (inactive)
COc1cc(/C=C/c2ccccc2)c(C(=O)O)c(O)c1CC=C(C)C |  | -2.8% [at 21.8 µM] (inactive)
O=S(=O)(O)c1ccc2cc(N=Nc3cc(S(=O)(=O)O)c4cccnc4c3O)ccc2c1 |  | 4.54% (inactive)
Nc1ncnc2c([C@@H]3N[C@H](CO)[C@@H](O)[C@H]3O)c[nH]c12 |  | 10.9% (inactive)
COc1cc(C(=O)O)ccc1NC(=O)[C@@H]1N[C@@H](CC(C)(C)C)[C@](C#N)(c2ccc(Cl)cc2F)[C@H]1c1cccc(Cl)c1F | 12.6 µM (active) | 
CO[C@H]1C[C@@H](O[C@@H]2/C(C)=C/C[C@@H]3C[C@@H](C[C@]4(CC[C@H](C)[C@@H](C5CCCCC5)O4)O3)OC(=O)[C@@H]3C=C(C)/C(=N/O)[C@H]4OC/C(=C\C=C\[C@@H]2C)[C@]43O)O[C@@H](C)[C@H]1O | 3.98 µM (active) | 
O=C(O)Cn1nnc(-c2cc(N3CCC(Oc4cc(F)ccc4Br)CC3)no2)n1 |  | -7.81% (inactive)
O=C(O)c1ccc(S(=O)(=O)N(Cc2ccc(OC(F)(F)F)cc2)c2ncc(C(F)(F)F)cc2Cl)cc1 |  | 2.79% (inactive)
COc1cc(C(=O)NS(=O)(=O)c2ccccc2C)ccc1Cc1cn(C)c2ccc(NC(=O)OC3CCCC3)cc12 |  | 0.303% (inactive)
CCOC(=O)c1ccc(N2C(=O)c3n[nH]c(-c4cccs4)c3C2c2ccc(C(C)(C)C)cc2)cc1 (stereo not given) | 3.55 µM (active) | 
O=C(N/N=C/c1ccc(O)c(O)c1)c1cc2ccccc2cc1O |  | -17.4% (inactive)
O=C(O)c1cccc(-c2ccc(-c3cn(C(=O)N4CCCCC4Cc4ccccc4)nn3)cc2)c1 (stereo not given) |  | -2.59% (inactive)
Cc1ccc2nc(NS(=O)(=O)c3ccc(Cl)cc3)c(Nc3ccc(C(=O)O)cc3)nc2c1 |  | -7.87% (inactive)
COc1ccccc1-c1cccc(-c2c(O)c3cc(C#N)c(Cl)cc3[nH]c2=O)c1 |  | -5.94% (inactive)
CC(C)(O)c1ccccc1CC[C@@H](SCC1(CC(=O)O)CC1)c1cccc(/C=C/c2ccc3ccc(Cl)cc3n2)c1 |  | 2.54% (inactive)
O=C(O)C1(Cc2cccc(Nc3nccs3)n2)CCC(Oc2cccc(Cl)c2F)CC1 (stereo not given) |  | -14.6% (inactive)
